HSP90 inh: inhibitors of HSP90 luciferase refolding in rabbit reticulocyte lysate; luciferase refolding luminescence, 3 h; inhibition, % at 5.6 µM; actives 0.91% (n = 290,000);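 active = inhibition above the screen-wide mean plus 3 SD, computed separately per campaign, cut at about 16% in these data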;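 also: 0% = DMSO wells and 100% = 60 µM geldanamycin wells; inhibitors lower the luminescence because luciferase stays unfolded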
HSF1 activator: increases HSF-1 driven luciferase reporter signal; NIH3T3-HGL HSF-1 luciferase reporter, MG132, 8 h; 100% = twice DMSO control signal; activation, % at 9 µM; actives 1.7% (n = 300,000);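 active = mean replicate activation of at least 50% with a set share of replicates each reaching 50%; inconclusive = only one of those two conditions met; inactive = mean below 50% and too few replicates reaching it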;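 also: 0% = median of the neutral control wells and 100% = twice that signal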
HSF1 inhib: HSF1 inhibition | AID 2098 | NIH3T3-HGL HSE-luciferase, MG132-induced, luminescence 8 h; stronger effect = lower value | activity change, negative = inhibition, % at 7.5 µM (by protocol) | actives 0.77% (n = 300,000);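 active = more than half of replicate wells show activity change below -50%, luminescence cut by over half; inconclusive = some wells, but at most half, below -50%; inactive = no replicate well below -50%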;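 also: luciferase reports HSF-1 transcriptional activity via heat shock element; 0% = median of DMSO wells and -100% = zero luminescence signal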
TROY signal inh: blocks TROY-dependent signaling in reporter cells. Q293 LMP1-TROYcd NF-kB luciferase reporter, 4 h. inhibition, % at 10 µM. actives 0.98% (n = 360,000). AID 1347056;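 active = compounds whose plate-normalised and pattern-corrected inhibition of the luciferase reporter signal at the single screening dose is 50% or more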
TWEAK-Fn14 inh: inhibitors of TWEAK-Fn14 interaction signaling. TWEAK-stimulated Fn14 reporter cells, luciferase luminescence, 8 h. inhibition, % at 10 µM. actives 2% (n = 360,000). AID 1159606; in the data active = inhibition above about 50%
EBV LMP1 NFkB: Epstein-Barr LMP1 NF-kappaB reporter inhibition | LMP1-induced NF-kappaB luciferase reporter cells, luminescence | inhibition, % at 12.5 µM | actives 0.69% (n = 350,000); in the data active = inhibition above about 41%; inconclusive = no clear call, values can overlap the other calls;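 also: 0% = neutral control wells and 100% = reference inhibitor control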
* marks the source's active call; other numbers are inactive results; ? = inconclusive; . = no result given. In the library only some 4.7% were active in any assay of this set; here they are far more common.

SMILES	HSP90 inh	HSF1 activator	HSF1 inhib	TROY signal inh	TWEAK-Fn14 inh	EBV LMP1 NFkB
N#CC(=C=[N-])c1nc2ccccc2nc1-[n+]1cccc(NC(=O)c2ccccc2)c1	4.2	-7.1	0.3	-12.6	75.1*	1.4
CCOC(=O)[C@]12CCC=C1N(Cc1ccc(Cl)cc1Cl)C(=O)[C@H](CC(=O)N1CCSCC1)C2	.	.	.	-5.4	8.5	.
O=C1NC[C@@H](CCCCN2C[C@H](Cc3ccc(O)cc3)N(CCc3ccccc3)C(=O)C2=O)N(CCC2CCCCC2)C1=O	.	.	.	-4.7	5.8	.
COc1cccc(-c2sc3ccccc3c2-c2ccc(OCCN(C)C)cc2)c1	.	.	.	23.0	-9.2	88.6*
CCCCN(C)C(=O)c1sc(=O)n(Cc2ccc(Cl)c(Cl)c2)c1C	.	.	.	6.0	-0.4	.
CN(C)c1ccc(C=NNC(=O)c2cccc3ccccc23)c(Cl)c1	.	0.4	0.4	-6.5	-19.3	73.6*
CC1CC(=O)Nc2cc([N+](=O)[O-])ccc2N1 (stereo not given)	4.0	-91.5	-89.1*	21.2	4.3	9.8
Cn1c(CSc2ccccc2)c(C#N)c2ccccc21	-1.9	90.0*	28.9	-57.9	-7.1	-29.2
Cc1ccc(/C=c2\s/c(=C(/C#N)C(=O)N3CCCC3)n(Cc3ccco3)c2=O)s1	12.0	90.1*	50.3	1.5	-7.6	-1.6
CC(=O)Nc1ccc(CN(C)c2c(C)nc3ccc(C(=O)N(C)Cc4ccco4)cn23)cc1	.	.	.	-1.0	-42.1	.
Cc1cc(NC(=O)CSc2nc3cc(Cl)ccc3o2)no1	-0.7	21.4	8.1	-32.4	-13.4	3.6
OCCCn1c(-c2ccccc2)csc1=Nc1ccccc1	1.9	5.6	4.4	2.4	2.9	6.9
C=CCn1c(CCNC(=O)c2ccc(Cl)c(Cl)c2)nnc1SCCOc1ccc(OC)cc1	1.6	128.5*	73.2	3.5	8.6	-5.5
O=C(c1ccc([N+](=O)[O-])cc1Cl)N1CCN(Cc2ccccc2)CC1	.	.	.	4.5	7.5	-4.4
Cc1ccc(CCNC(=O)C2CCN(S(=O)(=O)c3ccc4c(c3)NC(=O)CO4)CC2)cc1	0.0	68.4*	34.7	-1.6	-8.8	1.9
C=C(C)C(O)CC/C(C)=C/Cc1c(O)ccc(C(=O)/C=C/c2ccc(O)cc2)c1O (stereo not given)	.	.	.	65.0*	33.8	-11.9
CC(C)(C)n1[nH]c2c3c(ccc2c1=O)C(=O)c1ccccc1C3=O	16.8*	-2.0	-2.2	45.5	63.9*	-24.0
Cc1cc2nc(-c3ccc(F)cc3)c(CC(C)(C)C)n2c(C)c1Br	.	.	.	11.7	19.6	.
CCN1CCN(Cc2ccc(NC(=O)c3ccc(C)c(NC(=O)c4cc(-c5ccc(Br)cc5)n[nH]4)c3)cc2C(F)(F)F)CC1	.	-53.7	-38.9	6.2	-82.8	44.5*
CCCC(=O)N1CCOCC1c1cc(C(=O)NCc2ccccc2)no1 (stereo not given)	.	.	.	-2.4	17.2	.
O=C(CSc1ncnc2scc(-c3ccccc3)c12)Nc1ccc(C(=O)O)cc1	-4.4	3.7	-17.3	10.7	-59.8	7.7
CC(=O)c1cc(NC(=O)c2ccc(C)cc2)c(=O)oc1/C=C/N(C)C	-0.4	-3.3	1.8	54.3*	-0.3	-4.4
C=CCn1c(SCC(=O)Nc2sccc2C(N)=O)nc2sc(CC)cc2c1=O	-4.2	24.1	7.7	48.0	72.1*	13.3
CC1Cc2ccccc2N1C(=O)c1ccc(Br)o1 (stereo not given)	0.9	41.8	25.0	-70.8	40.3	-28.3
CCc1ccc(OCC(=O)NC(NC(=S)Nc2ccc(Cl)cc2)C(Cl)(Cl)Cl)cc1 (stereo not given)	-4.1	8.4	-4.3	46.2	72.0*	1.9
SMILES	HSP90 inh	HSF1 activator	HSF1 inhib	TROY signal inh	TWEAK-Fn14 inh	EBV LMP1 NFkB
CCCCN(C=O)c1c(CC)nc2c(OCC3CCCCC3)cccn12	.	.	.	8.7	5.3	.
CCC(C)n1c(SCC(=O)N(CC)c2c(N)n(Cc3ccccc3)c(=O)[nH]c2=O)nc2ccccc2c1=O (stereo not given)	.	.	.	-12.1	3.8	2.7
COc1ccc(CC2(CO)CCN(S(=O)(=O)c3cccc4cccnc34)CC2)cc1	1.9	8.3	-0.6	14.4	56.0*	8.5
Cc1ccc(C(=O)/C=C/c2c[nH]c3ccccc23)cc1	1.1	39.7	14.3	31.7	3.6	-76.0
Cc1cccc(OCC(=O)Nc2cc(C)c(C)cc2O)c1	-3.5	11.5	5.1	-48.2	-6.2	-9.5
O=S(=O)(/C(=C/c1ccc(C(F)(F)F)cc1)c1nc2ccccc2[nH]1)c1ccccc1	5.0	180.4*	139.0	14.9	62.9*	-6.6
O=C(COC(=O)c1cccc(S(=O)(=O)N2CCOCC2)c1)NC1CCCCC1	.	.	.	8.2	-0.8	-13.9
Cc1ccc(S(=O)(=O)NCCn2nc(C)cc2C)cc1	-3.1	7.1	4.4	-0.1	90.5*	5.5
COc1ccc(-c2csc3ncnc(Nc4ccc(O)cc4)c23)cc1	-2.8	0.3	-6.8	45.7	27.7	18.3
Nc1cc(OC(=O)c2ccc(F)cc2)nn1S(=O)(=O)c1ccc(F)cc1	3.2	76.1*	38.3	22.3	15.8	-9.7
O=c1cc(CSc2nnc(-c3cccs3)n2Cc2ccccc2)nc2sc3ccccc3n12	6.4	0.3	-4.3	45.2	52.6*	2.9
CCOC(=O)C1=C(C)N=c2sc(=Cc3cc(Cl)c(OCC(=O)O)c(Cl)c3)c(=O)n2C1c1cccc(OC)c1 (stereo not given)	.	.	.	40.5	24.9	.
O=C1c2cc(Cl)ccc2-c2c(O)cc(Cl)cc21	.	.	.	38.9	54.3*	-12.4
COc1ccc(-c2nnn(Cc3ccccc3)n2)cc1	-2.9	45.6	28.2	-45.4	-47.1	-13.4
CCCC(=O)N1CCCC1(C)C(=O)Nc1ccc(OC(F)F)cc1 (stereo not given)	.	.	.	1.6	-10.3	.
COc1ccc(N2C(=O)/C(=C/c3ccc([N+](=O)[O-])cc3)C=C2c2ccccc2)cc1	-0.7	22.6	15.2	-41.6	14.3	3.1
O=C(Nc1cnc2ccccc2c1)c1ccco1	7.0	17.6	9.3	-25.1	57.4*	22.6
COc1cccc(CC2(CO)CCN(S(=O)(=O)c3ccc(OC)cc3OC)CC2)c1	-3.6	-66.5	-55.9*	-1.7	-13.7	-5.8
CC1(C(=O)NS(=O)(=O)c2ccc(F)cc2F)CCN1C(=O)CC(c1ccccc1)c1ccccc1 (stereo not given)	.	.	.	0.3	-3.4	.
COc1cc(C2c3cc4c(cc3C(OC3OC5COC(c6cccs6)OC5C(O)C3O)C3COC(=O)C23)OCO4)cc(OC)c1O (stereo not given)	1.9	1.3	4.8	-50.5	-65.3	75.3*
NC(=O)c1ccccc1NC(=O)c1ccc2ccccc2c1	3.5	66.1*	46.4	-39.0	-16.8	-53.7
CCOc1ccc(CNC(=S)N/N=C\c2ccc([N+](=O)[O-])cc2)cc1	4.5	8.8	6.9	-36.5	-11.7	3.4
Cc1ccc(OC(C)C(=O)Nc2ccccc2C(=O)N2CCOCC2)cc1 (stereo not given)	-3.6	-5.5	-2.9	-22.3	-1.2	1.7
CCc1ccc(-c2csc(NC(=O)C3CC(=O)N(c4ccc5c(c4)OCCO5)C3)n2)cc1 (stereo not given)	-4.3	-12.7	-12.1	48.0	74.7*	25.0
NC(=S)Cc1nc2n(n1)Cc1ccccc1-2	3.4	-1.1	-2.6	-3.3	20.8	2.9
COc1ccccc1CNc1nc(NCc2ccc3occc3c2)c2sccc2n1	.	.	.	38.4	27.3	.
C(=C\c1ccccc1)/CN1CCN(C(c2cc3ccccc3o2)c2nnnn2-c2ccc3c(c2)OCCO3)CC1 (stereo not given)	.	.	.	-0.5	68.5*	.
CC1=C(C(=O)N(C(C)C)C(C)C)CC(CC(=O)NCc2cccc3ccccc23)C(=O)N1Cc1ccc(C(C)(C)C)cc1 (stereo not given)	.	.	.	12.5	9.5	.
